aDG glyco up – alpha-DG glycosylation activation | Pro5-aDG cells, alpha-DG glycosylation AlphaScreen (IIH6); 0% Pro5, 100% B10-LARGE cell signal | activation, % at 10 µM | actives 0.22% (n = 360,000) | AID 624168;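 active = activation of at least 8% versus controls, or a plate z-score of at least 8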;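 also: Pro5 are CHO cells carrying HIG-tagged alpha-DG that lacks glycosylation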
MPTP block – permeability transition pore inhibition; AID 602449; inhibition, % at 10 µM; isolated mouse mitochondria, Ca2+ swelling absorbance, 30 min; actives 1.4% (n = 360,000);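 active = inhibition of 50% or more, scaled per plate between neutral and stimulator controls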;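 also: 0% = DMSO wells given calcium and 100% = 1 mM EGTA wells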
NadD block – NadD (S. aureus) enzyme inhibition. purified NadD enzyme, colorimetric absorbance read-out. inhibition, % at 20 µM. actives 0.78% (n = 360,000); in the data active = inhibition above about 26%
TAG inh – inhibitors of triacylglycerol accumulation. inhibition, % at 12.5 µM. H9c2 cells, Nile Red lipid (TAG) fluorescence; cells loaded with 200 µM oleic acid. actives 0.66% (n = 230,000);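 active = pattern-corrected inhibition of lipid staining of at least 50% with the nuclear-stain viability signal not falling by more than 50%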;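 also: 0% = DMSO wells and 100% = triacsin C control wells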
MPTP counter – Rhodamine 123 counter-screen of mitochondrial pore hits | inhibition, % at 10 µM | shares compounds with MPTP block | AID 624504 | actives 78% (n = 5,000) | isolated mitochondria, membrane potential, Rhodamine 123 fluorescence; in the data active = inhibition above about 22%;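 also: 0% = DMSO vehicle and 100% = positive control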
MPTP abs DR – dose response confirmation of mitochondrial permeability transition pore inhibitors. IC50, µM. AID 651561. shares compounds with MPTP block. isolated mitochondria swelling, absorbance. actives 58% (n = 780); in the data active = IC50 below about 20 µM
MPTP counter DR – active in counter-screen for permeability transition pore inhibitors | shares compounds with MPTP block | isolated mitochondria counterscreen, fluorescence read-out | IC50, µM | actives 49% (n = 780); in the data active = IC50 below about 80 µM
Numbers without * were called inactive; i = inactive; / = no result given. Compounds with a hit are over-represented: about 2.7% of the library has one in this group of screens.

SMILES	aDG glyco up	MPTP block	NadD block	TAG inh	MPTP counter	others
O=C(COC(=O)c1ccc(CO)cc1)Nc1ccc2ccccc2c1	1	-1	10	-5	/
Cc1ccc(-n2cc(C(=O)c3cc(Cl)ccc3O)cc(C#N)c2=O)cc1	0	93*	10	/	84*
O=C(Cc1ccc([N+](=O)[O-])cc1)Nc1cccc(C(F)(F)F)c1	3	81*	-2	/	82*
O=C(Cc1ccc(Cl)cc1Cl)Nc1ccc(OC(F)F)c(Cl)c1	1	74*	-3	/	84*
CCOc1ccc(NC(=O)c2ccccc2NS(=O)(=O)c2ccc(F)cc2)c([N+](=O)[O-])c1	0	92*	3	/	94*
COCc1c(C(=O)NC2CCCCC2)sc2cccc(F)c12	0	2	-6	-5	/
CC1(C(=O)NS(=O)(=O)c2cccc(OC(F)F)c2)CCN1C(=O)Cc1cccs1 (configuration not stated)	0	2	0	4	/
OC(c1cc(-c2cccc(Cl)c2)nc2ccccc12)C1CCCCN1 (configuration not stated)	-1	82*	-8	131	-19	MPTP abs DR=3.6*;MPTP counter DR=29*
O=C(Nc1ccc(Br)cc1)/C(=C/c1cccc([N+](=O)[O-])c1)NC(=O)C1CCCCC1	0	90*	14	/	84*
O=c1[nH]c2ccccc2nc1Cc1ccc([N+](=O)[O-])cc1	0	0	-1	/	/
O=C(COc1ccc2ccc(=O)oc2c1)NCCN1CCOCC1	0	-1	0	6	/
O=C(Nc1ccc(F)cc1)C1CC2CCC1C2 (configuration not stated)	1	2	-6	-2	/
O=C(NCc1ccncc1)c1ccc(Oc2ccccc2)cc1	1	76*	9	-10	39*
COCCN(C(=O)COC(=O)c1c(C)nn(-c2ccccc2)c1C)c1c(N)n(Cc2ccccc2)c(=O)[nH]c1=O	0	0	0	18	/
O=C(N/N=C/c1ccc(Sc2ccccn2)o1)c1cc2ccccc2cc1O	0	68*	62*	/	35*
CC(=O)N1C[C@H]2CON(C)[C@H]2C[C@H]1c1ccccc1	1	0	0	/	/
O=C(Nc1nc2ccccc2s1)C1CCN(S(=O)(=O)c2cc([N+](=O)[O-])ccc2Cl)CC1	1	95*	25	20	77*
COc1ccc(OC)c(S(=O)(=O)N2CCC(C(=O)NCc3ccc4c(c3)OCO4)CC2)c1	-1	1	-9	-5	/
CCCCOc1ccc(Br)cc1CSC(=N)N	4	83*	-6	8	108*
NCC12CC3CC(C1)CC(c1ccc(Br)cc1)(C3)C2	0	1	0	/	/
Cc1ccc(/C=N/Nc2cc(C)nc(NCc3ccccc3)n2)cc1	1	42	5	9	/
COc1cc(NC(=O)CSCC(=O)Nc2cccc(C(F)(F)F)c2)c(Cl)cc1Cl	1	58*	-13	/	63*
Cc1ccc2c(c1)S/C(=C\c1cccc[n+]1C)N2CCO	0	0	9	/	/
CCCc1ccc(Oc2cn[nH]c2-c2ccc(O)c(C)c2O)cc1	1	89*	-12	/	83*
Clc1cnc(N/N=C/c2ccncc2)c(Cl)c1	0	-2	4	/	/
SMILES	aDG glyco up	MPTP block	NadD block	TAG inh	MPTP counter	others
COc1cccc(-c2c(-c3cc(OC)cc(OC)c3)n(C)c3ccc(-c4ccc5cc[nH]c5c4)cc23)c1	2	2	23	-42	/
c1ccc(-c2csc3ncnc(NCc4ccccn4)c23)cc1	1	62*	-2	-10	33*
Cc1cc(C(C)(C)C)ccc1OCCOCCN1CCCC1	1	54*	-2	/	4	MPTP abs DR=12*;MPTP counter DR=24*
CCN(CC)C(=O)C1CCN(Cc2ccc(OCc3ccccc3)c(OC)c2)CC1	0	1	-6	/	/
CN(Cc1ccc(OCC(O)CN2CCCCC2)cc1)Cc1ccnc2ccccc12 (configuration not stated)	4	95*	1	-27	106*
O=C(Nc1ccccc1)Nc1ccc(Br)c(Cl)c1	1	79*	-3	/	85*
C=CCc1cccc(CNc2nc3ccccc3n2CC)c1O	2	-2	0	-4	/
CC(=O)c1cccc(S(=O)(=O)Nc2ccc3nc(C)sc3c2)c1	0	91*	-3	-25	57*
COc1ccc(S(=O)(=O)N2CCN(CC(=O)NC(Cc3ccccc3)C(C)=O)CC2)cc1 (configuration not stated)	0	-1	1	-22	/
Cc1ccc(NC(=S)NC(NC(=O)c2ccccc2C)C(Cl)(Cl)Cl)c(C)c1 (configuration not stated)	1	93*	4	1	82*
Cc1oc(-c2cc(Cl)cc(Cl)c2)cc1C(=O)NCCc1ccccc1	0	93*	-9	/	78*
COc1ccc(CCNC(=O)c2cc(-c3cc(Cl)cc(Cl)c3)oc2C)cc1	0	77*	-1	/	21*
Cc1ccc(C(=O)NNC(=S)NC(=O)c2ccc(Cl)cc2Cl)cc1	0	88*	15	/	8
Fc1ccc(NC(=S)NCCc2ccc(Cl)cc2)cc1	0	89*	0	/	90*
CCc1ccccc1NCC(=O)Nc1ccc(Cl)c(C(F)(F)F)c1	0	69*	-6	/	86*
CCCCOc1ccc(Br)cc1/C(C)=N/NC1=NCCN1	0	67*	-8	45	92*
CC1CCc2sc(C(=O)N3CCC(C(N)=O)CC3)cc2C1 (configuration not stated)	0	0	2	-3	/
C[n+]1ccccc1/C=C1\Sc2ccccc2N1CCO	0	-2	13	2	/
CN(C)c1ccccc1-c1cc(NC=O)c2ncc(-c3cccc(C(F)(F)F)c3)n2c1	-1	3	23	-69	/
O=C(NCCOC(=O)c1c(F)cccc1Cl)c1c(F)cccc1Cl	0	4	-3	/	/
CC(C)c1cc(C(=O)NNC(=S)NCc2ccco2)c(O)c(C(C)C)c1	0	85*	3	/	83*
CC(=O)N1CCCc2cc(S(=O)(=O)NCCC3=CCCCC3)ccc21	2	51*	0	-29	23*
Cc1ccc(NC(=S)NCCSc2ccc(Cl)cc2)c(C)c1	0	81*	-5	/	87*
CSc1nc2ccc(NS(=O)(=O)c3ccc4c(c3)OCCO4)cc2s1	0	55*	-4	/	101*
CCOC(=O)c1ccc(N2CCN(c3ccccc3F)CC2)c(NC(=O)Nc2ccccc2)c1	0	96*	22	/	87*

From PubChem
